The record followed here is ChEMBL document CHEMBL4513216, “Probing the Open Global Health Chemical Diversity Library for Multistage-Active Starting Points for Next-Generation Antimalarials” (ACS Infect Dis, 2020).

Among all 68,000 compounds or so, about 2,700 (4%) showed an effect of 50% or more. The list comes from a sample in which strong results are over-represented; it also holds similar structures and randomly drawn compounds.

The experiment relates to Plasmodium berghei. Description: Screen against P. berghei liver stage (PbLuc), transformed with Luciferase, at 2uM. As to conditions: tested at 2 uM. It counts as functional, HepG2.
On to `CCN(Cc1ccncc1)CC1(O)CCN(C(=O)c2ccccc2C)C1` (stereo not drawn), for which the INHIBITION came out at 44.07%.

As to `CCC[C@@H]1CN(Cc2ccccc2-c2ccco2)C[C@H]1NC(C)=O`, the INHIBITION was 28.19%.

Take `Cc1ccnn1CCC(=O)N1CCN(C2CCc3ccccc3C2)CC1` (stereo not drawn): the INHIBITION is recorded as 14.13%.

As to `O=C(CCN1CCc2ccccc21)N1C[C@@H](O)[C@H](N2CCCC2)C1`, the INHIBITION is reported as 15.72%.

For the compound `Cc1ccc(C2CSCCN2CCS(C)(=O)=O)cc1` (stereo not drawn), the INHIBITION is 38.67%.

For `c1csc(CN2CC(c3nc(-c4cnccn4)no3)C2)c1`, the INHIBITION is reported as 26.54%.

For the compound `Cc1cc2cc(Nc3c(C#N)c(=O)n(C)c(=O)n3C)ccc2[nH]1`, the INHIBITION came out at 13.53%.

Regarding `CN(C)CCn1c([C@@H]2CCCO2)cc2cccnc21`, the INHIBITION is given as 47.82%.

With `Cn1cc(CNc2ccc(F)c(N3CCCS3(=O)=O)c2)cn1`, the INHIBITION was found to be 30.06%.

With `CS(=O)(=O)NCc1cnc2n1CCN(Cc1ccsc1)CC2`, the INHIBITION is reported as -75.39%.

As to `COCCNc1ncc(-c2cccc(OC)c2)c(-c2nccn2C)n1`, the INHIBITION stood at 54.87%.

Regarding `Cc1cc(S(=O)(=O)Nc2cccc(I)c2)sc1C(=O)O`, the INHIBITION is -21.72%.

For `CCNC(c1ccc(C)cc1)c1cccnc1` (stereo not drawn), the INHIBITION is -41.21%.

As to `Nc1ncc(-c2ccc(Cl)cc2)c(C2CCCNC2)n1` (stereo not drawn), the INHIBITION came out at 37.63%.

For `COc1ccccc1[C@@H]1CN(Cc2c(C)noc2C)C[C@H]1C(=O)O`, the INHIBITION is 68.39%.

With `CC(C)N1[C@@H](C(=O)NCC2CC2)C[C@@H]2CN(Cc3ccco3)C[C@@H]21`, the INHIBITION is recorded as 28.2%.

In the case of `O=S(=O)(NCCCn1cncn1)c1ccc2c(c1)CCCC2`, the INHIBITION was found to be -5.74%.

`Cn1cc(C2COC3(CCN(C(=O)Cc4ccccc4)CC3)C2)cn1` (stereo not drawn): the INHIBITION is recorded as 2.27%.

As for `CCN1CCC(CC(=O)NCC(O)c2ccc3ccccc3c2)CC1` (stereo not drawn), the INHIBITION stood at 52.08%.

For `c1ccc(COCC2CN(Cc3ccsc3)Cc3nccn3C2)nc1` (stereo not drawn), the INHIBITION was determined as 59.88%.

On to `O=C(NCc1cnn2cccnc12)C1CC2(CCNCC2)CN1` (stereo not drawn), for which the INHIBITION is reported as -1.33%.

With `O=C(NC1CC1)c1cc(Cl)ccc1-n1cnnn1`, the INHIBITION turned out to be -14%.

Regarding `O=C(Nc1ccc(F)c(-n2cccc2)c1)NC1(CCO)CCOCC1`, the INHIBITION was -13.38%.

For `Cc1ncc(CN2CCC(c3nc4cc(Cl)ccc4o3)CC2)s1`, the INHIBITION is reported as 56.38%.

In the case of `CCC(C)N(CCOC)Cc1nc2c(cnn2C)c(=O)[nH]1` (stereo not drawn), the INHIBITION was 29.19%.

For the compound `Cn1ccnc1SCCNC1CCN(c2ncccn2)CC1`, the INHIBITION is reported as 50.98%.

For `CCN1CCN(C(=O)CCc2c(C)noc2Cl)CC1`, the INHIBITION is reported as -61.5%.

As for `N[C@H]1CN(C(=O)c2ccc3[nH]c(=O)c(=O)[nH]c3c2)C[C@@H]1c1ccccc1`, the INHIBITION was found to be -6.88%.

Take `CCc1nc2n(n1)CC(NCc1nc(-c3cccnc3)no1)CC2` (stereo not drawn): the INHIBITION is given as 41.71%.

With `CCC(=O)NC1CCCN(C(=O)Nc2cc(-c3ccccc3)on2)C1` (stereo not drawn), the INHIBITION was found to be 80.45%.

For `CN(C)c1nccc(-c2c[nH][nH]c2=O)n1`, the INHIBITION is on record as 3.97%.

For `CN(Cc1cc(Br)cn1C)C(=O)c1cscn1`, the INHIBITION was determined as 30.06%.

Consider `CS(=O)(=O)N1CC[C@]2(O)CCN(c3cc(C#N)ccn3)C[C@@H]2C1`, for which the INHIBITION is 19.44%.

For `O=C(c1csnn1)N1CCc2[nH]nc(COc3cccc(Cl)c3)c2C1`, the INHIBITION was 47.89%.

For the compound `CC(C)N(C)Cc1ncn2c1CN(C(=O)C1CCCO1)CCC2` (stereo not drawn), the INHIBITION worked out at 21.7%.

As to `COCc1cc(N(CC(F)F)C2CC2)n2ncnc2n1`, the INHIBITION is 3.59%.

As to `O=C(c1ccccc1F)N1CCOC(c2nc(-c3ncccn3)no2)C1` (stereo not drawn), the INHIBITION came to -14.56%.

Take `CCN(Cc1ccncc1)C(=O)c1cn(CCCc2ccccc2)nn1`: the INHIBITION stood at 30.42%.

Turning to `N[C@H]1CN(C(=O)c2ccc(Cl)cc2F)C[C@@H]1C1CC1`, the INHIBITION is listed as 19.54%.

For `Cc1cc(C2CCCN(CCc3ccccn3)C2)n[nH]1` (stereo not drawn), the INHIBITION amounted to -12.48%.

`Cc1cccc(CNC2CCCc3c2cnn3C)c1` (stereo not drawn): the INHIBITION was determined as 51.21%.

Take `CC(C)N1CCC(CC(=O)N2CCN(Cc3nccn3C)CC2)CC1`: the INHIBITION was 29.41%.

As for `Cc1cc(=O)[nH]c(-n2nc(C)c(CCC(=O)Nc3nc(C)cs3)c2C)n1`, the INHIBITION is recorded as -7.56%.

As for `COCCO[C@H]1CCN(C(=O)c2ccoc2C)[C@H]1Cc1cnn(C)c1`, the INHIBITION is 5.35%.

In the case of `O=C(Nc1ccccc1C(=O)N1CCCC1)NC1CCOCC1`, the INHIBITION is reported as 70.83%.

As for `NC1CC(C(F)(F)F)=NC=C1c1ccccc1` (stereo not drawn), the INHIBITION was 25.93%.

Turning to `Cc1cnn(CC2CCCN2C(=O)CCc2ccncc2)c1` (stereo not drawn), the INHIBITION came out at -5.39%.

In the case of `O=C(CSc1nnc(N2CCOCC2)s1)NCc1cccs1`, the INHIBITION is 44.98%.

Take `Cn1c(C2CC2)nc2c1CCN(CCOc1cccc(F)c1)C2`: the INHIBITION is recorded as -9.49%.

As for `COc1ccc(CNc2c(C)nn(C(C)C)c2C)cc1OC`, the INHIBITION came to -4.19%.

As for `O=S(=O)(NCCCn1cncn1)c1ccc2c(c1)OCCO2`, the INHIBITION is on record as 65.71%.

Consider `CCCn1nccc1NC(=O)CN1CCc2c(nc(C(C)C)n2C)C1`, for which the INHIBITION is 56.12%.

As for `CN(Cc1nnc(-c2ccco2)o1)C(C(N)=O)c1cccc(F)c1` (stereo not drawn), the INHIBITION is 5.64%.
